TNAP act DEA: human TNAP activation, intermediate phosphate acceptor; purified TNAP, CDP-star luminescence, 100 mM DEA, 30 min; active compounds read high; scale: 0 levamisole-inhibited, 1 vehicle-only enzyme; activation factor at 20 µM; 64,000 tested, under 10 active; AID 813;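 active means activation factor of at least 2 at 20 µM, relative to controls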
PostGolgi yeast: growth inhibition of a yeast mutant, post-Golgi transport screen; 98,000 tested, 0.9% active; inhibition, % at 10 µM; post-Golgi transport phenotypic cell assay;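 further: yeast cells grown in 1536-well plates; yeast grown about 18 h at 30C before absorbance read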
hDAT+cocaine: human DAT dopamine uptake with cocaine, either direction; Q01959; LLC-PK1 hDAT cells, [14C]-dopamine uptake with cocaine IC80; actives deviate in either direction; B-score at 10 µM; 110,000 tested, 1.3% active;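 active means Z score or B-score, a plate-position-corrected score, falls beyond the plate's 99.7% confidence bounds, in either direction; inactive means both scores lie inside the 99.7% bounds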;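 further: scored against the spread of the other compound wells on the same plate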
Target sequence (Q01959 whole entry, looked up): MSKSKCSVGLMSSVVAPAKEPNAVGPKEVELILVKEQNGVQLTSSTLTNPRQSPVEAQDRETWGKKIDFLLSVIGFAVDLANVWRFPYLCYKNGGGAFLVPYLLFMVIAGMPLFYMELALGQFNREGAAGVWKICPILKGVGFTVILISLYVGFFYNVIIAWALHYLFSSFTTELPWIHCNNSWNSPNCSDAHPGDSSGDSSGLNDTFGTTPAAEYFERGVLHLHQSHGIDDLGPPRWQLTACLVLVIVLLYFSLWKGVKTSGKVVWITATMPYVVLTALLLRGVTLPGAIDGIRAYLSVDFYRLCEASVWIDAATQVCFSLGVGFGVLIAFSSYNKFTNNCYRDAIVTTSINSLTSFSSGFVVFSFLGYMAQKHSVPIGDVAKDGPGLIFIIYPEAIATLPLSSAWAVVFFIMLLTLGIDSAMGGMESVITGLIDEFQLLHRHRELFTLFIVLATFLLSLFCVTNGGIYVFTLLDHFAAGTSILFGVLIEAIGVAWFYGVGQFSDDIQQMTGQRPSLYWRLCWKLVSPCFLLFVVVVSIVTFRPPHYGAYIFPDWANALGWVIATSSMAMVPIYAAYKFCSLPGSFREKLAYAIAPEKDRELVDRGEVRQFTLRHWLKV
Cav3 T inh: human Cav3.2 channel inhibition, primary screen. Cav3.2-expressing cells, Fluo-4 calcium fluorescence FDSS; active compounds read low. B-score at 10 µM. O95180. 100,000 tested, 4% active;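 active means single-dose well whose peak fluorescence ratio is a statistical outlier from its plate by either plate-standardised score or position-corrected B-score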
Smad3 FoxH1 inh: inhibitors of human Smad3 transcription factor binding; P84022; TR-FRET Smad3/Dy647-FoxH1 peptide binding, europium anti-His; inhibition, % at 25 µM; 88,000 tested, 0.29% active; AID 630;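 active means compounds that reduce the energy-transfer binding signal between the protein and its labelled peptide by more than half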;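 further: 0% = Smad3 plus labelled peptide maximal FRET and 100% = peptide-only background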
PostGolgi ctrl: growth of the yeast control strain, post-Golgi counter-screen | efflux-deficient yeast background strain, growth absorbance A615, 16 h | 98,000 tested, 5% active | inhibition, % at 10 µM
An asterisk follows results filed as active; / = no result given; ! = a repeat was not active; [ ] = dose if it differs, or a comment. The list is not random: actives were taken first. Their share in the collection is about 8.7%. Unless noted, no stated cut-off is given here; in the data, active means inhibition above about 30%; inactive means the rest.

SMILES	TNAP act DEA	PostGolgi yeast	hDAT+cocaine	Cav3 T inh	Smad3 FoxH1 inh	PostGolgi ctrl
O=C(O)Cc1coc(-c2ccc(F)cc2)n1	0.9	3	-8.5*	0.71	8	4
CC(C)CN(C(=O)COC(=O)CCN1C(=O)c2ccccc2C1=O)C1CCS(=O)(=O)C1 (configuration not stated)	0.9	-2	-0.01	0.23	4	9
CN1C(=O)CS(=O)c2ccc(C(=O)NC3CC3)cc21 (configuration not stated)	0.9	4	-0.85	0.21	-7	1
O=C(Cn1cc2c(n1)CCCC2)NCCc1ccccc1	0.8	1	1.4	0.61	0	8
CCN(CC)C(=O)Oc1ccc(NC(C)=O)cc1	0.9	20	-0.026	-0.71	6	10
CC1CCN(C(=O)CSc2nnc(CNc3ccc(F)cc3)n2Cc2ccco2)CC1	/	3	1.1	-0.017	3	1
Nc1c(C(=O)c2ccccc2)sc(Nc2ccccc2)c1S(=O)(=O)c1ccccc1	/	/	-0.23	-3.8*	0	/
O=C(NCc1ccc2c(c1)OCO2)C1CCCN(C(=O)c2ccc(Cl)cc2)C1 (configuration not stated)	/	-1	-0.73	-0.055	/	-3
COc1ccc(NC(=O)C2CC(=O)NC(Nc3cccc(C)c3)=N2)cc1 (configuration not stated)	0.9	-10	0.015	0.2	-2	7
Cc1ccccc1Cn1ccc(NC(=O)c2cnn3c2NC(c2ccccc2)CC3C(F)(F)F)n1 (configuration not stated)	/	11	0.45	-2.3	13	37*
CCN1CCCC1CNC(=O)CSc1cc(=O)n(C)c2cc(Cl)ccc12 (configuration not stated)	1	-1	0.027	0.58	53*[fluorescence artefact?]	0
Cc1cccc(NC(=S)NNC(=O)c2csc(C(C)C)c2)c1	/	/	0.63	-5.5*	1	/
COc1ccc(O)c(C(=O)CC(=O)c2ccc(F)cc2)c1	0.9	33*	-0.028	-3.5	/	35*
CC1CCCCC12NC(=O)N(Cn1nnc3ccccc3c1=O)C2=O (configuration not stated)	0.9	15	-0.059	-0.65	10	23
COc1ccccc1NC(=O)N(Cc1ccco1)Cc1cc2c(C)ccc(C)c2[nH]c1=O	0.9	/	2.3	-6*	3	/
Cc1ccc(/C=N/n2cnnc2)s1	/	8	0.76	0.3	-3	3
Cc1cc(C)nc(SC2=CS(=O)(=O)c3ccccc32)n1	0.9	-4	-7.7*	0.26	5	3
COc1cccc(NC(=O)C(=O)N/N=C/c2cc(C)n(-c3ccc(Cl)c(Cl)c3)c2C)c1	/	-2	-4.8*	-5.6*	/	-7
O=C(NCCCN1CCC(Cc2ccccc2)CC1)C1CC(=O)N(C2CCCC2)C1 (configuration not stated)	1	8	0.11	-0.45	10	6
CCn1c(CCNC(=O)c2cccs2)nnc1SCC(=O)Nc1nc(-c2ccccc2)cs1	/	/	-0.53	-7.5*	5	/
CC(C(=O)N(C1CC1)C1(C(=O)Nc2ccccc2)CCCC1)N1C(=O)c2ccccc2C1=O (configuration not stated)	1	2	0.014	-2	11	45*
Cc1nnc(SCCC(=O)Nc2nc(-c3ccccc3)ns2)s1	0.9	-17	-0.93	-5*	8	5
O=C1N(c2ccccc2)C2CS(=O)(=O)CC2N1c1ccc(Br)cc1 (configuration not stated)	0.9	3	0.93	-2.4*	4	2
c1ccc(OCCSc2nnnn2-c2ccccc2)cc1	0.9	1	-0.55	-6*	2	8
CC(=O)C1=C(C)OC(N)=C(C#N)C1c1cc2cc(C)c(C)cc2nc1Cl (configuration not stated)	/	-2	0.53	/	/	7
SMILES	TNAP act DEA	PostGolgi yeast	hDAT+cocaine	Cav3 T inh	Smad3 FoxH1 inh	PostGolgi ctrl
O=C(CSC(=S)N1CCCCC1)Nc1nc(-c2ccccc2)c(-c2ccccc2)o1	/	2	1	-4*	/	16
O=C(Nc1nc2ccccc2n1CCN1CCCCC1)c1ccco1	1.1	2	0.97*	-0.52	-3	4
Cc1cc(NCc2ccccc2)nc(-c2ccccc2O)n1	0.9	-11	0.5	-0.81	-13	57*
O=S(=O)(NCCSCc1c(Cl)cccc1Cl)c1ccc2c(c1)OCCO2	/	-7	0.18	-3.6	/	24
O=C1CC(c2nc3ccccc3[nH]2)CN1c1cccc(C(F)(F)F)c1 (configuration not stated)	1	/	1.2	-5.4*	1	/
COc1ccc(NC(C#N)c2ccc(OC)cc2)cc1 (configuration not stated)	/	15	-1.3	-1.4	2	13
CNCCCC1Sc2ccccc2Oc2ccccc21 (configuration not stated)	/	/	-0.93	1.4	-10	/
Cc1cc2oc(=O)cc(CSc3nc(N)cc(N)n3)c2cc1C(C)C	/	3	-0.32	0.96	2	27
Cc1nnc2ccc(N3CCN(C(=O)c4ccccc4)CC3)nn12	1	-3	1	0.87	6	19
Cc1ccc2cc(C)c3nnc(SCC(=O)N4CCN(C(=O)c5ccco5)CC4)n3c2c1	/	0	0.87	/	15	2
C=CCN1C(=O)C(Cc2ccccc2)S/C1=N/N=C/c1cccs1 (configuration not stated)	/	-7	0.34	0.027	6	38*
O=C(Nc1cccnc1)c1ccc(COc2cc(Cl)ccc2Cl)o1	/	13	-0.66	-2.4	-5	60*
CCN(CC)S(=O)(=O)c1cccc(S(=O)(=O)c2cccc(S(=O)(=O)N(CC)CC)c2)c1	1	/	0.2	-5.3*	-5	/
Cc1ccccc1Cn1c2ccccc2c2cnn(CC(=O)N3CCN(c4ccccc4)CC3)c(=O)c21	/	0	1.2	-3.6	/	42*
CCCCCc1cc(=O)oc2c(C(CCN3CCCCC3)c3cc(OC)c(OC)c(OC)c3)c(OC)cc(OC)c12 (configuration not stated)	/	/	-1.4	-0.47	/	/
O=C(CSc1nc2ccccc2c(=O)n1Cc1ccco1)c1ccccc1	0.9	-4	0.033	-2.2	9	31*
O=C(C1CCCO1)N1CCN(c2c3c(nc4cc(-c5ccc(F)cc5)nn24)CCC3)CC1 (configuration not stated)	0.9	-2	1.1	0.08	-7	19
COc1ccc2c(C=Nc3c(C)n(C)n(-c4ccccc4)c3=O)c(O)n(Cc3ccco3)c(=O)c2c1	0.8	-1	4.2*	-1.1	5	63*!
